Results filed as inconclusive are left out. Calls of active or inactive are those of the source. Calls come from the whole dose curve; as a rule, active = well fitted curve in the direction sought with a large enough effect; inconclusive = small, poorly fitted or top-dose-only effect, or another doubt; inactive = no such curve, though single readings can be large; an effect the other way counts as inactive or inconclusive.
Columns and labels:
[1] = Cellular Toxicity (caspase-3) Mesangial (AID 660); conditions: mesangial cells, normalized: DMSO 0%, 100 µM tamoxifen 100%; at 91.7 µM (top of the series);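 note: combined caspase 3 and 7 activity read by Caspase-Glo luminescence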
Procedure, shortened: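 Concentration-response qHTS: compound-induced rise in caspase 3/7 luminescence in human mesangial cells after 16 h, normalized to DMSO and 100 uM tamoxifen controls.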

[2] = Cellular Toxicity (caspase-3) SK-N-SH (AID 661);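 note: 0% = DMSO basal and 100% = 10 µM staurosporine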
Procedure, shortened: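 Caspase 3/7 activation is measured as a luminescence increase from aminoluciferin released by substrate cleavage in SK-N-SH cells after 16 hr compound treatment; values are AC50 from concentration-response curves.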

[3] = Cellular Toxicity (caspase-3) H-4-II-E (AID 663); conditions: H-4-II-E rat hepatoma, scaled: DMSO 0%, 100 µM tamoxifen 100%; at 92.2 µM (top of the series);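 note: cells exposed to compound for 16 hr before readout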
Procedure, shortened: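 Rat hepatoma H-4-II-E cells (1500/well) plated 5 hr, then exposed to compound titrations for 16 hr at 37 °C. Caspase-Glo 3/7 luminescence read after 20 min at RT; data normalized to DMSO and 100 uM tamoxifen, AC50 from Hill fits.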

[4] = Cellular Toxicity (caspase-3) Hek293 (AID 664); conditions: HEK293 caspase-3 activation, DMSO = 0%, 100 µM tamoxifen = 100%; at 92.2 µM (top of the series);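 note: cells exposed to compound for 16 h at 37 °C before readout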
Procedure, shortened: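 Activation of caspase-3/7 is measured as increased luminescence from cleaved peptide-aminoluciferin substrate in HEK293 cells treated 16 hours at 37 °C. AC50 values come from Hill-equation fits of concentration-response data.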

[5] = Cellular Toxicity (caspase-3) N2a (AID 665);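 note: compound exposure lasted 16 h at 37 °C before readout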
Procedure, shortened: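 Plated mouse neuroblastoma N2a cells received titrated compounds for 16 h in complete medium. Caspase activity was then detected with a peptide-aminoluciferin luminescent reagent.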

[6] = Cellular Toxicity (caspase-3) NIH 3T3 (AID 666);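 note: caspase signal read after 16 h compound exposure; 0% = DMSO basal and 100% = 100 µM tamoxifen stimulation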
Procedure, shortened: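 Concentration-response qHTS in NIH 3T3 mouse fibroblasts scores caspase-3/7 activation as rising luminescence after 16 hr compound exposure. Signals are scaled between DMSO-only and 100 uM tamoxifen.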

[7] = Cellular Toxicity (caspase-3) Renal Proximal Tubule (AID 667); conditions: Potency: caspase-3 activation;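 note: cells exposed to compound for 16 hours at 37 °C before detection; 0% = DMSO basal and 100% = 10 µM staurosporine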
Procedure, shortened: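 Primary rat proximal tubule cells, 1000/well, 5 h plating at 37 °C, then compound 16 h at 37 °C. Caspase-Glo 3/7 reagent, 1 h RT, luminescence. Normalized to DMSO (basal) and 10 uM staurosporine (100%); Hill-fit AC50.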

[8] = target: Cytochrome P450 3A4 (Homo sapiens) (UniProt P08684); assay: qHTS Assay for Inhibitors and Substrates of Cytochrome P450 3A4 (AID 884); note: % is set by controls: 0 for no effect and ±100 for the full control effect; nearly all actives have a fitted effect of over 50% in size
Cytochrome P450 3A4 (Homo sapiens), sequence (P08684 whole entry, looked up): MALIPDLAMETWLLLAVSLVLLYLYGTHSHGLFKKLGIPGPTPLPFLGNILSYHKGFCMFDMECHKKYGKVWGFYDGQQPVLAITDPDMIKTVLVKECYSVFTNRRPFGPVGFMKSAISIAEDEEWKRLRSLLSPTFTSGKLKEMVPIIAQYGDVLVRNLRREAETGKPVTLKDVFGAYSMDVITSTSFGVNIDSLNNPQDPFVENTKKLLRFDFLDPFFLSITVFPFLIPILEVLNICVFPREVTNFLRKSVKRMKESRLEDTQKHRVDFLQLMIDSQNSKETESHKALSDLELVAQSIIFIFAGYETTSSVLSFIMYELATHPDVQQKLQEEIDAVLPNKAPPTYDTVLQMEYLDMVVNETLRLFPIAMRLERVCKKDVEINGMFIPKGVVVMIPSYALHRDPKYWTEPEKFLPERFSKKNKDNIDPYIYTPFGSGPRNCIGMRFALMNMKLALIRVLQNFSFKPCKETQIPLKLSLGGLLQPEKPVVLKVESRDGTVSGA
Procedure, shortened: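 20 nM human CYP3A4 with 25 uM Luciferin-PPXE (at KM) in 200 mM KPO4, preincubated 10 min with compound; NADPH regeneration started a 60 min RT reaction. Luciferin detected by luminescence, normalized to 57 uM ketoconazole as full inhibition.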

[9] = Cell Viability - LYMP2-001 (AID 921);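 note: 0% = DMSO only and full inhibition = tetraoctylammonium bromide control wells; nearly all actives have a fitted effect of over 70% in size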
Procedure, shortened: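 Human lymphoblastoid cells (Coriell), 2500 per well, were preincubated 5 hr at 37 C, then exposed to compounds in complete medium for 24 hr at 37 C. Cellular ATP was read by CellTiter-Glo luminescence; AC50 from Hill fits of concentration-response data.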

[10] = MultiTox-Fluor Cytotoxicity Assay - LYMP1-001 - Dead Cells (AID 946);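 note: 0% = DMSO and 100% = tetraoctylammonium bromide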
Procedure, shortened: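 LYMP1-001 lymphoblastoid cells (2500/well) treated 16 h at 37 C. Dead-cell protease cleavage of bis-AAF-R110 read at Ex/Em 485/520. Normalized to DMSO and 15 uM tetraoctylammonium bromide; AC50 from Hill fits.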

[11] = MultiTox-Fluor Cytotoxicity Assay - LYMP1-001 - Live Cells (AID 947);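 note: 0% = DMSO only and full inhibition = tetraoctylammonium bromide control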
[12] = Cell Viability - LYMP1-002 - Assay at 16 hr (AID 948);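 note: 0% = DMSO alone and full effect = 92 µM tetraoctylammonium bromide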
Procedure, shortened: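 Human lymphoblastoid cells (LYMP1-002), 2500/well, were preincubated 5 hr at 37 C, then exposed to compounds for 16 hr at 37 C in complete medium. Cellular ATP was read by CellTiter-Glo luminescence after 30 min at room temperature; AC50 from Hill fits.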

[13] = MultiTox-Fluor Cytotoxicity Assay - LYMP1-002 - Live Cells (AID 955); note: % is set by controls: 0 for no effect and ±100 for the full control effect
Procedure, shortened: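 Cytotoxicity in the human lymphoblastoid line LYMP1-002 is measured as loss of live-cell protease activity after 16 h treatment in complete culture medium. AC50 is derived from Hill-equation fits of qHTS concentration-response data.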

[14] = MultiTox-Fluor Cytotoxicity Assay - LYMP1-002 - Dead Cells (AID 960);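 note: 0% = DMSO and 100% = tetraoctylammonium bromide; nearly all actives have a fitted effect of over 60% in size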
Procedure, shortened: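 Acute cytotoxicity in a human lymphoblastoid line is scored as rising dead-cell protease signal after 16 hr exposure at 37 C, measured fluorometrically (485/520).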

[15] = MultiTox-Fluor Cytotoxicity Assay - LYMP1-003 - Dead Cells (AID 961);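 note: 0% = DMSO and 100% = tetraoctylammonium bromide; nearly all actives have a fitted effect of over 70% in size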
Procedure, shortened: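 LYMP1-003 human lymphoblastoid cells (2500/well) exposed to compound 16 h at 37 C in complete medium; dead-cell protease read with bis-AAF-R110 fluorescence (Ex/Em 485/520) after 60 min at room temperature. Normalized to DMSO and 15 uM tetraoctylammonium bromide; AC50 from Hill fit.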

[16] = MultiTox-Fluor Cytotoxicity Assay - LYMP1-003 - Live Cells (AID 962);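 note: 0% = DMSO only and full loss = 92 µM tetraoctylammonium bromide; cytotoxic hits lower the live-cell protease signal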
Procedure, shortened: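 Cells plated at 2500 per well and incubated 5 hr; compounds added and incubated 16 hr at 37 C; MultiTox-Fluor reagent added for 60 min at room temperature; fluorescence of liberated AFC measured at 405/510 nm.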

[17] = Cell Viability - LYMP1-003 - Assay at 24 hr (AID 963);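 note: plate controls were DMSO only for no effect and tetraoctylammonium bromide positive control for full effect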
Procedure, shortened: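 Acute toxicity in LYMP1-003 lymphoblastoid cells: 24 hr compound treatment at 37 C, ATP measured with CellTiter-Glo after 30 min at room temperature. AC50 derived by fitting the Hill equation to qHTS titrations.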

[18] = Cell Viability - LYMP2-003 (AID 965);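 note: cells exposed to compounds for 24 h before reading; 0% = DMSO only and full effect = 92 µM tetraoctylammonium bromide; nearly all actives have a fitted effect of over 50% in size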
Procedure, shortened: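 Human lymphoblastoid cells (2500/well) were pre-incubated 5 hr at 37 C, then exposed to compounds over a concentration range for 24 hr at 37 C. Intracellular ATP was read by CellTiter-Glo luminescence; AC50 came from Hill-equation fits.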

[19] = Cell Viability - LYMP1-003 - Assay at 40 hr (AID 964); note: % is set by controls: 0 for no effect and ±100 for the full control effect; nearly all actives have a fitted effect of over 60% in size
Procedure, shortened: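 This qHTS cytotoxicity screen treats human lymphoblastoid cells (LYMP1-003) with compounds for 40 hr and quantifies cellular ATP via luciferase luminescence.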

Cc1cccc(C(=O)O)c1
inactive: caspase-3 activation [1] -1.17% | outcome [2] | caspase-3 activation [3] -1.62% | caspase-3 activation [4] -3.34% | outcome [5] | outcome [6] | Potency [7] | Potency [8] | Potency [9] | outcome [10] | outcome [11] | outcome [12] | outcome [13] | outcome [14] | Potency [15] | Potency [16] | Potency [17] | Potency [18]

CCC(C)(C)OC
inactive: caspase-3 activation [1] -0.415% | outcome [2] | caspase-3 activation [3] 0.321% | caspase-3 activation [4] -1.93% | outcome [5] | outcome [6] | Potency [7] | Potency [8] | Potency [9] | outcome [10] | outcome [11] | outcome [12] | outcome [13] | outcome [14] | Potency [16] | Potency [17] | Potency [19]

C=CCOC(=O)COCCC(C)C
inactive: caspase-3 activation [1] -0.0239% | outcome [2] | caspase-3 activation [3] -0.913% | caspase-3 activation [4] -2.01% | outcome [5] | outcome [6] | Potency [7] | Potency [8] | Potency [9] | outcome [10] | outcome [11] | outcome [12] | outcome [13] | outcome [14] | Potency [16] | Potency [17] | Potency [19] | Potency [18]

CCOc1ccc(NC(C)=O)cc1N
inactive: caspase-3 activation [1] 0.11% | outcome [2] | caspase-3 activation [3] 0.579% | caspase-3 activation [4] -1.58% | outcome [5] | outcome [6] | Potency [7] | Potency [8] | Potency [9] | outcome [10] | outcome [11] | outcome [12] | outcome [13] | outcome [14] | Potency [15] | Potency [16] | Potency [17] | Potency [19] | Potency [18]

Cc1c(C(=O)O)cccc1[N+](=O)[O-]
inactive: caspase-3 activation [1] -0.447% | outcome [2] | caspase-3 activation [3] -0.261% | caspase-3 activation [4] 1.44% | outcome [5] | outcome [6] | Potency [7] | Potency [8] | Potency [9] | outcome [10] | outcome [11] | outcome [12] | outcome [13] | outcome [14] | Potency [15] | Potency [16] | Potency [19] | Potency [18]

CC/C=C/C#N
inactive: caspase-3 activation [1] -0.969% | outcome [2] | caspase-3 activation [3] 0.211% | caspase-3 activation [4] 1.85% | outcome [5] | outcome [6] | Potency [7] | Potency [8] | Potency [9] | outcome [10] | outcome [11] | outcome [12] | outcome [13] | outcome [14] | Potency [16] | Potency [17] | Potency [19] | Potency [18]

O=C(Cl)c1cccc([N+](=O)[O-])c1
inactive: caspase-3 activation [1] -1.19% | outcome [2] | caspase-3 activation [3] 3.32% | caspase-3 activation [4] 0.786% | outcome [5] | outcome [6] | Potency [7] | Potency [8] | Potency [9] | outcome [10] | outcome [11] | outcome [12] | outcome [13] | outcome [14] | Potency [15] | Potency [16] | Potency [17] | Potency [18]

O=[N+]([O-])c1c(Cl)cc(Cl)cc1Cl
inactive: caspase-3 activation [1] -0.0612% | outcome [2] | caspase-3 activation [3] 0.356% | caspase-3 activation [4] -0.873% | outcome [5] | outcome [6] | Potency [7] | Potency [8] | Potency [9] | outcome [10] | outcome [11] | outcome [12] | outcome [13] | outcome [14] | Potency [15] | Potency [16] | Potency [17] | Potency [19] | Potency [18]

Cc1ccc2ncccc2c1
inactive: caspase-3 activation [1] 0.979% | outcome [2] | caspase-3 activation [3] 0.47% | caspase-3 activation [4] 0.475% | outcome [5] | outcome [6] | Potency [7] | Potency [8] | Potency [9] | outcome [10] | outcome [11] | outcome [12] | outcome [13] | outcome [14] | Potency [16] | Potency [17] | Potency [19] | Potency [18]

CC(C)C(C)C
inactive: caspase-3 activation [1] 0.762% | outcome [2] | caspase-3 activation [3] -0.199% | caspase-3 activation [4] -1.39% | outcome [5] | outcome [6] | Potency [7] | Potency [8] | Potency [9] | outcome [10] | outcome [11] | outcome [12] | outcome [13] | outcome [14] | Potency [15] | Potency [16] | Potency [19] | Potency [18]

ON=C1CCCCC1
inactive: caspase-3 activation [1] 0.894% | outcome [2] | caspase-3 activation [3] 1.35% | caspase-3 activation [4] 2.27% | outcome [5] | outcome [6] | Potency [7] | Potency [8] | Potency [9] | outcome [10] | outcome [11] | outcome [12] | outcome [13] | outcome [14] | Potency [15] | Potency [16] | Potency [17] | Potency [18]

c1ccc2c(c1)Oc1ccccc1S2
inactive: caspase-3 activation [1] -0.346% | outcome [2] | caspase-3 activation [3] -0.0621% | caspase-3 activation [4] -0.379% | outcome [5] | outcome [6] | Potency [7] | Potency [8] | Potency [9] | outcome [10] | outcome [11] | outcome [12] | outcome [13] | outcome [14] | Potency [15] | Potency [16] | Potency [19]

Cc1cc(C)cc(O)c1
inactive: caspase-3 activation [1] -0.0828% | outcome [2] | caspase-3 activation [3] -0.413% | caspase-3 activation [4] 0.338% | outcome [5] | outcome [6] | Potency [7] | Potency [8] | Potency [9] | outcome [10] | outcome [11] | outcome [12] | outcome [13] | outcome [14] | Potency [15] | Potency [16] | Potency [17] | Potency [19] | Potency [18]

Reference: PubChem BioAssay (NCATS)
